According to PubChem BioAssay AID1159580 (chemical genetic matrix, 2015):
Among all 5,500 compounds or so, about 2,000 (36%) were called active. Not shown: some 18% with an inconclusive outcome. Rule as the data show it: active = normalized growth mostly below about 0.91 (no sharp cut-off); inconclusive = no clear call, values can overlap the other calls; inactive = mostly above about 0.92. The list shows a part of the results.

Test: chemical genetic growth profiling, strain panel (AID 1159580);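 also: tested at 20 µM; growth read once vehicle control cultures reached saturation at 30 °C; 1 = growth at the plate median or of vehicle wells; lower values mean less growth of the strain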
Conditions: growth OD

Measured: normalized growth

CC(=O)OCC1=C(C(=O)O)N2C(=O)[C@@H](NC(=O)CCCC(N)C(=O)O)C2SC1 (some centres not stated)
inactive: S. cerevisiae deletion strains, locus YJR075W, strain HOC1, stronger effect = lower value 1.05 | S. cerevisiae deletion strains, locus YKL009W, strain mrt4, stronger effect = lower value 0.996 | S. cerevisiae deletion strains, locus YKL068W, stronger effect = lower value 1 | S. cerevisiae deletion strains, locus YKL085W, strain MDH1 (second series), stronger effect = lower value 0.995 | S. cerevisiae deletion strains, locus YKL085W, strain MDH1, stronger effect = lower value 0.995 | S. cerevisiae deletion strains, locus YKL160W, strain elf1, stronger effect = lower value 0.998 | S. cerevisiae deletion strains, locus YKL190W, strain CNB1, stronger effect = lower value 1.01 | S. cerevisiae deletion strains, locus YKR001C, strain vps1, stronger effect = lower value 1.03 | S. cerevisiae deletion strains, locus YKR026C, strain gcn3, stronger effect = lower value 0.969 | S. cerevisiae deletion strains, locus YKR091W, strain srl3, stronger effect = lower value 0.999 | S. cerevisiae deletion strains, locus YLL001W, strain dnm1, stronger effect = lower value 0.973 | S. cerevisiae deletion strains, locus YLL026W, stronger effect = lower value 0.996 | S. cerevisiae deletion strains, locus YLL041C, strain sdh2, stronger effect = lower value 0.993 | S. cerevisiae deletion strains, locus YLR027C, strain aat2, stronger effect = lower value 0.998 | S. cerevisiae deletion strains, locus YLR039C, strain RIC1, stronger effect = lower value 1.02 | S. cerevisiae deletion strains, locus YLR058C, strain SHM2, stronger effect = lower value 1.02 | S. cerevisiae deletion strains, locus YLR102C, strain apc9, stronger effect = lower value 0.997 | S. cerevisiae deletion strains, locus YLR113W, strain HOG1, stronger effect = lower value 1.01 | S. cerevisiae deletion strains, locus YLR221C, strain rsa3, stronger effect = lower value 0.994 | S. cerevisiae deletion strains, locus YLR258W, strain gsy2, stronger effect = lower value 1.02 | S. cerevisiae deletion strains, locus YLR262C, strain YPT6 (second series), stronger effect = lower value 0.978 | S. cerevisiae deletion strains, locus YLR262C, strain YPT6, stronger effect = lower value 1.02 | S. cerevisiae deletion strains, locus YLR268W, strain sec22, stronger effect = lower value 1.01 | S. cerevisiae deletion strains, locus YLR320W, strain mms22, stronger effect = lower value 1.01 | S. cerevisiae deletion strains, locus YLR330W, strain CHS5, stronger effect = lower value 1.01 | S. cerevisiae deletion strains, locus YLR342W, strain FKS1 (second series), stronger effect = lower value 1.04 | S. cerevisiae deletion strains, locus YLR342W, strain FKS1, stronger effect = lower value 1.01 | S. cerevisiae deletion strains, locus YLR357W, strain rsc2, stronger effect = lower value 0.99 | S. cerevisiae deletion strains, locus YLR370C, strain arc18, stronger effect = lower value 1.01 | S. cerevisiae deletion strains, locus YLR371W, strain rom2, stronger effect = lower value 1.01 | S. cerevisiae deletion strains, locus YLR384C, strain iki3, stronger effect = lower value 0.994 | S. cerevisiae deletion strains, locus YLR418C, strain cdc73, stronger effect = lower value 1 | S. cerevisiae deletion strains, locus YML016C, strain PPZ1, stronger effect = lower value 1.01 | S. cerevisiae deletion strains, locus YML032C, strain rad52, stronger effect = lower value 1.02 | S. cerevisiae deletion strains, locus YML120C, strain ndi1, stronger effect = lower value 0.996 | S. cerevisiae deletion strains, locus YML124C, strain tub3, stronger effect = lower value 1 | S. cerevisiae deletion strains, locus YMR058W, strain fet3, stronger effect = lower value 0.994 | S. cerevisiae deletion strains, locus YMR078C, strain ctf18, stronger effect = lower value 1 | S. cerevisiae deletion strains, locus YMR125W, strain sto1, stronger effect = lower value 0.996 | S. cerevisiae deletion strains, locus YMR129W, stronger effect = lower value 0.988 | S. cerevisiae deletion strains, locus YMR205C, strain PFK2, stronger effect = lower value 1.02 | S. cerevisiae deletion strains, locus YMR223W, strain ubp8, stronger effect = lower value 1.04 | S. cerevisiae deletion strains, locus YMR231W, strain pep5, stronger effect = lower value 0.988 | S. cerevisiae deletion strains, locus YMR263W, strain SAP30, stronger effect = lower value 1.04 | S. cerevisiae deletion strains, locus YMR307W, strain GAS1, stronger effect = lower value 0.987 | S. cerevisiae deletion strains, locus YNL067W, strain RPL9B, stronger effect = lower value 1.01 | S. cerevisiae deletion strains, locus YNL071W, strain lat1, stronger effect = lower value 1.01 | S. cerevisiae deletion strains, locus YNL128W, strain TEP1, stronger effect = lower value 1.01 | S. cerevisiae deletion strains, locus YNL153C, strain GIM3, stronger effect = lower value 1.03 | S. cerevisiae deletion strains, locus YNL183C, strain NPR1, stronger effect = lower value 0.946 | S. cerevisiae deletion strains, locus YNL209W, strain ssb2, stronger effect = lower value 0.998 | S. cerevisiae deletion strains, locus YNL233W, strain BNI4, stronger effect = lower value 1.02 | S. cerevisiae deletion strains, locus YNL248C, strain rpa49, stronger effect = lower value 0.996 | S. cerevisiae deletion strains, locus YNL250W, strain rad50, stronger effect = lower value 1 | S. cerevisiae deletion strains, locus YNL271C, strain bni1, stronger effect = lower value 0.998 | S. cerevisiae deletion strains, locus YNL298W, strain CLA4, stronger effect = lower value 1.02 | S. cerevisiae deletion strains, locus YNL307C, strain MCK1, stronger effect = lower value 1.01 | S. cerevisiae deletion strains, locus YNL322C, strain KRE1 (second series), stronger effect = lower value 0.99 | S. cerevisiae deletion strains, locus YNL322C, strain KRE1, stronger effect = lower value 1.01 | S. cerevisiae deletion strains, locus YNR049C, strain mso1, stronger effect = lower value 0.996 | S. cerevisiae deletion strains, locus YNR052C, strain pop2, stronger effect = lower value 1.02 | S. cerevisiae deletion strains, locus YOL006C, strain TOP1, stronger effect = lower value 1 | S. cerevisiae deletion strains, locus YOL012C, strain htz1 0.841 | S. cerevisiae deletion strains, locus YOL147C, strain pex11, stronger effect = lower value 0.997 | S. cerevisiae deletion strains, locus YOR001W, strain rrp6, stronger effect = lower value 0.998 | S. cerevisiae deletion strains, locus YOR061W, strain CKA2, stronger effect = lower value 1.01 | S. cerevisiae deletion strains, locus YOR069W, strain VPS5, stronger effect = lower value 1 | S. cerevisiae deletion strains, locus YOR070C, strain gyp1, stronger effect = lower value 0.995 | S. cerevisiae deletion strains, locus YOR080W, strain dia2, stronger effect = lower value 1 | S. cerevisiae deletion strains, locus YOR083W, strain WHI5, stronger effect = lower value 0.993 | S. cerevisiae deletion strains, locus YOR106W, strain vam3, stronger effect = lower value 0.999 | S. cerevisiae deletion strains, locus YOR136W, strain idh2, stronger effect = lower value 1 | S. cerevisiae deletion strains, locus YOR144C, strain elg1, stronger effect = lower value 0.99 | S. cerevisiae deletion strains, locus YOR184W, strain ser1, stronger effect = lower value 1.02 | S. cerevisiae deletion strains, locus YOR231W, strain MKK1, stronger effect = lower value 1 | S. cerevisiae deletion strains, locus YOR265W, strain rbl2, stronger effect = lower value 0.993 | S. cerevisiae deletion strains, locus YOR270C, strain vph1, stronger effect = lower value 1.08 | S. cerevisiae deletion strains, locus YOR290C, strain snf2, stronger effect = lower value 0.973 | S. cerevisiae deletion strains, locus YOR316C, strain cot1, stronger effect = lower value 0.994 | S. cerevisiae deletion strains, locus YPL051W, strain arl3, stronger effect = lower value 0.99 | S. cerevisiae deletion strains, locus YPL055C, strain LGE1, stronger effect = lower value 1.03 | S. cerevisiae deletion strains, locus YPL078C, strain atp4, stronger effect = lower value 0.994 | S. cerevisiae deletion strains, locus YPL106C, strain sse1, stronger effect = lower value 0.981 | S. cerevisiae deletion strains, locus YPL240C, strain hsp82, stronger effect = lower value 1.01 | S. cerevisiae deletion strains, locus YPL241C, strain CIN2, stronger effect = lower value 1.01 | S. cerevisiae deletion strains, locus YPL256C, strain CLN2, stronger effect = lower value 0.967 | S. cerevisiae deletion strains, locus YPR119W, strain clb2, stronger effect = lower value 1 | S. cerevisiae deletion strains, locus YPR141C, strain kar3, stronger effect = lower value 1 | S. cerevisiae deletion strains, locus YPR163C, strain tif3, stronger effect = lower value 1 | S. cerevisiae deletion strains, locus YPR167C, strain met16, stronger effect = lower value 1 | S. cerevisiae deletion strains, strain wtn01, stronger effect = lower value 1 | S. cerevisiae strains, strain wild type, stronger effect = lower value 1.02
